# Laboratory results reported in the supplement of paper PMC3334620.
# The full ranking holds about 33,000 sequences; the median of “E-score (-0.5 to 0.5)” is about -0.032, and the highest 2% start at about 0.36. The sample holds the highest values, similar sequences and a random draw of the others, so the mix is not that of the screen.
# Target: T1, Sko1 (UniProt Q02100)
# T1 sequence: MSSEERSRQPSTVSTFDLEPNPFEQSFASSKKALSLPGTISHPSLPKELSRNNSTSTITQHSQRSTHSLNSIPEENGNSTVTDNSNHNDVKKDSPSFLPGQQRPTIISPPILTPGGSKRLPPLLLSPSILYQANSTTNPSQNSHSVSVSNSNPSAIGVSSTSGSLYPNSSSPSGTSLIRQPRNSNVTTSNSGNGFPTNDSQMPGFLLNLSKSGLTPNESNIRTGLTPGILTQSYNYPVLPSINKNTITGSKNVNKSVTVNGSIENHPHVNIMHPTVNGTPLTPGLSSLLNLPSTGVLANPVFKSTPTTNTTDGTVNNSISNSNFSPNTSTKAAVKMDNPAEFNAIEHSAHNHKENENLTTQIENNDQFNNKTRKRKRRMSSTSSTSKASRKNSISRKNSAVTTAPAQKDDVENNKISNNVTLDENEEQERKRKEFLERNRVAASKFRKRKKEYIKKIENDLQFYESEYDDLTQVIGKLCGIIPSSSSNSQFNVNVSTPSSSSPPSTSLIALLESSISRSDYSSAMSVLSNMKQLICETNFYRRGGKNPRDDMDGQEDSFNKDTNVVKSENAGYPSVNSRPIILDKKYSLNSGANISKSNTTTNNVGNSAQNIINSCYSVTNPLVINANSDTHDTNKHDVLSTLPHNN
# Experiment: PBM E-score (8-mer binding enrichment) (E-score (-0.5 to 0.5)); higher = stronger / more preferred TF binding
# Conditions: protein concentration: 200 nM; construct: GST-full length
# Protocol: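 Universal 'all 10-mer' protein binding microarrays (Agilent AMADID 015681) probed with GST-tagged S. cerevisiae TFs (full-length or DBD) made by in vitro transcription/translation (PURExpress), about 100-200 nM. Bound TF was detected with fluorescent anti-GST. Each ungapped 8-mer (which stands for itself and its reverse complement) is scored by the PBM enrichment score (E-score), a modified Wilcoxon-Mann-Whitney statistic from -0.5 to +0.5, computed with the Universal PBM Analysis Suite. Scale: above 0.35 generally sequence-specific binding.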
row,Sequence,PBM E-score
1,AAATCTCG,0.014
2,CCGTACTA,0.00949
3,ATAGCCTA,-0.0632
4,CGGGGCGC,-0.313
5,GAGCTAGA,-0.11
6,CTTCTCAA,-0.04
7,AGTACATA,0.00479
8,CGTCACCA,0.447
9,GCTGCGTA,0.308
10,AGGTAACT,0.0427
11,AATCGTCT,0.0851
12,AACGTGTA,0.247
13,CCCCCCAC,-0.372
14,AACGTACT,0.37
15,ACGTGGTC,0.364
16,AGGAGCCA,-0.258
17,AGACGTTG,0.111
18,GCTATACC,-0.171
19,CGTAACCA,0.389
20,AATAACGT,0.426
21,ATGGGCAA,-0.138
22,ACAGAGCA,-0.0386
23,ACCTAACT,0.0945
24,GAAGGAAC,-0.138
25,GGTGATGA,0.18

row,Sequence,PBM E-score
1,AGCTAGTG,-0.00092
2,GTGACGGA,0.174
3,CGGCATAC,-0.00615
4,CGCACGTA,0.408
5,CGTTCAAC,0.112
6,ACGTCGTC,0.387
7,CATGACGC,0.465
8,ACTAGAGA,-0.0523
9,CCTCATGC,-0.142
10,CTTTACGA,0.218
11,GATTACCC,-0.0418
12,CGTCAGGA,0.39
13,GTATTGCA,0.0688
14,ATGACAAA,0.154
15,CTTACGAA,0.275
16,AGACAGTA,0.0897
17,CAGCAGGC,-0.22
18,GGTGACCA,-0.137
19,ACATACGG,0.0483
20,AAGTACCG,-0.032
21,AATACGTA,0.482
22,CAATTACA,0.167
23,CGAGCAAG,-0.129
24,CTACGCAC,0.315
25,ACGTGACA,0.394

row,Sequence,PBM E-score
1,CGTATGGC,0.348
2,GGTCAGGA,-0.245
3,ACACACGT,0.433
4,GTTGACGA,0.212
5,TGATAGAA,0.0834
6,AGCTTAGG,-0.198
7,AATGGGAC,-0.215
8,AACGAGTG,0.0243
9,ACGTAGTC,0.425
10,GCTTAGCC,-0.313
11,TGCGTCAA,0.377
12,ACTCTCTC,-0.281
13,GGACGACA,0.0412
14,AGTAGTCC,0.0244
15,CGTAATGC,0.454
16,CGACATCA,0.355
17,AGTACATC,0.142
18,CGCCTACC,-0.145
19,CGTGGGAA,0.00507
20,CAAACCTG,-0.0692
21,ATACGACA,0.363
22,GACACGTC,0.382
23,ACTACGAG,0.162
24,TAGTATAA,0.24
25,CGTTCGAG,0.189

row,Sequence,PBM E-score
1,CATAAGCA,-0.085
2,ACGTACGA,0.414
3,TAGTCCAA,-0.132
4,ACATTACA,0.28
5,CAGTGACA,0.0692
6,GGTAAAAA,0.0275
7,CACCTGGC,-0.0659
8,TACCCTGA,-0.126
9,AGGGCGAC,-0.2
10,AGACGTCC,0.281
11,ATGCACTG,-0.0475
12,ACGTCCAT,0.39
13,GAAACGTA,0.398
14,GCACGTCC,0.0489
15,CGGACGTC,0.292
16,CCTGTGTA,-0.0155
17,GGTATTAC,0.204
18,CTACGAAA,0.214
19,TCCCGACA,-0.139
20,ATGTGACA,0.169
21,AATCGACG,0.295
22,GAACGTAC,0.254
23,CACTGACC,-0.26
24,CATCGCCG,-0.137
25,ATGTTCTA,0.0474

row,Sequence,PBM E-score
1,CGTAGGTC,0.284
2,CGTGACCA,-0.0216
3,CACGTATC,0.393
4,AAGACGAG,-0.189
5,AACGTTCT,0.167
6,GGTAAATA,0.0846
7,CGTATACC,0.132
8,CCGCTCAC,-0.0552
9,AGGTGCTA,-0.0841
10,CAGTGAGA,0.0132
11,ATTGTTGC,0.236
12,CATGGTAG,-0.193
13,CCCACGTA,0.39
14,CCGCCCTC,-0.23
15,AGCGGTTG,-0.0753
16,AAGCGGAA,-0.0292
17,CTTACGAC,0.16
18,CGCGTAAG,0.352
19,AAGACCTG,-0.147
20,CGCATCAG,-0.0566
21,AGCATAGA,-0.0737
22,TACCATCA,-0.0837
23,GGATGAAA,0.033
24,GAAACGTC,0.385
25,GCAACGCA,0.0485

row,Sequence,PBM E-score
1,CGCTGAGA,-0.0923
2,TAATGAAA,0.24
3,ACCGTATG,0.105
4,CCCGGGTC,-0.204
5,CTCTAGGA,-0.335
6,ACGTGAGG,0.276
7,GCGGCATA,0.0318
8,GGCGTAAC,0.0903
9,AACGTATA,0.406
10,AATCCAAT,0.0698
11,CAACAGTA,-0.0581
12,CAACGTCA,0.47
13,ACTAGACT,-0.176
14,CACACAAA,0.114
15,GGACGTAA,0.426
16,CATAAGAC,0.1
17,CCGCTGTC,-0.153
18,AGCCCAGG,-0.331
19,AGTAACAC,-0.0531
20,GTTACAAA,0.213
21,GACGTGGA,0.23
22,GTACATTA,0.295
23,ACCGGGTG,-0.224
24,AATTACAT,0.375
25,GGACACTA,-0.125

row,Sequence,PBM E-score
1,AATTACGA,0.411
2,ACGTTATG,0.419
3,CACTGCAG,-0.064
4,CGATCCGC,-0.0715
5,CGCACTGA,0.0222
6,GATATGAC,0.326
7,AGTAATAG,0.264
8,GTCGAGAA,0.107
9,GCGTCATA,0.481
10,CATTACCC,-0.0584
11,ACGTATAG,0.437
12,CTAATCTA,0.0405
13,CACGCAAG,0.3
14,GGAAATAC,0.148
15,CACGTGAA,0.319
16,AGTATTTA,0.164
17,CACGCTTA,0.116
18,CCCGGTAA,-0.206
19,AGTGCGTC,0.225
20,GCCTTCCA,-0.222
21,AGTATATA,0.254
22,ATGGTTGA,-0.0732
